Pf Dd2 growth: blocks in vitro growth of P. falciparum Dd2; P. falciparum Dd2 growth, SYBR Green, 72 h; Potency, µM (series often up to 28.9 µM), most hits filed as inhibitors; actives 4.3% (n = 120,000); AID 1347417; active = well fitted inhibition curve with a large enough effect; also: nearly all actives have a fitted effect of over 65% in size
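Readout: SYBR Green fluorescence, 485 nm excitation, 535 nm emission, after ~16 h lysis at 37C. Before that, Dd2-infected red cells (2.5% hematocrit) grew 72 h with compound, 29 uM top final concentration.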
Hits are given with their value; n = inactive; [ ] = another dose, or the depositor's remark. This excerpt belongs to a sample that is enriched for hits.

SMILES | Pf Dd2 growth
O=C(NC1CCC(O)CC1)c1ccc(-c2ncc3cnc(-c4ccccc4)cn23)cc1 (configuration not stated) | n
CCc1ccc2c(c1)c(=O)c(S(=O)(=O)c1ccc(Cl)cc1)cn2CC | n
O=[S+]([O-])(Nc1nncs1)c1ccc2c(c1)OCCN(Cc1ccsc1)C2 | n
CC(C)[C@@H]1CN(C(=O)c2cccc(Cn3cccn3)c2)C[C@H]1NC(=O)N(C)C | n
COc1ccc(NC(=O)c2sc3nc(-c4ccc(OC)cc4)cc(C(F)(F)F)c3c2N)cc1 | n
CCn1c(C(=O)N2CCC(C(=O)NCCc3ccccc3)CC2)cc2sccc21 | n
CCN(CC)c1ccc(-n2nc3cc(C)c(NC(=O)c4ccccc4F)cc3n2)cc1 | 1.4µM
CC(=O)N1CCc2c(sc3c2c(=O)n(-c2ccccc2)c(=O)n3CC(=O)c2ccccc2)C1 | n
O=C1c2[nH]nc(-c3ccccc3O)c2C(c2cccc(OCc3ccccc3)c2)N1CCCO (configuration not stated) | 11.2µM
N#Cc1ccc(CN2CCC3(C2)C(=O)Nc2ccccc23)cc1 (configuration not stated) | n
CCOC(=O)C1=C(C)N=C2SC=C(CC(=O)N3CCOCC3)N2C1c1ccccc1OC (configuration not stated) | n
COCCNC(=O)[C@H]1C[C@H](Oc2cccnc2)CN1C(=O)Nc1ccccc1 | n
O=C(NCCc1noc(C2CC2)n1)c1n[nH]c2ccccc12 | n
COc1ccccc1NC(=O)c1cc2c(N3CCSCC3)nc(C)cn2n1 | n
O=C(c1ccco1)N1CCN(C(=O)N2CC3CC(C2)[C@H]2CCCC(=O)N2C3)CC1 (some centres not stated) | n
CC(=O)Nc1ccc(CN2CCC(c3nc4ccc(F)cc4c(=O)[nH]3)CC2)cc1 | n
CCOC(=O)C1(Cc2ccccc2F)CCCN(C(=O)c2ccc(-n3ccnc3)cc2)C1 (configuration not stated) | n
COCCN1C(=O)c2ccccc2C(C(=O)Nc2ccc(C(N)=O)cc2)C12CCCCC2 (configuration not stated) | n
Cc1ccc(C)c(CN2C(=O)c3ccccc3Sc3ccc(C(=O)NCCCOC(C)C)cc32)c1 | n
O=c1ccc(-c2cc(-c3cccc(C(F)(F)F)c3)cn3cncc23)c[nH]1 | n
COc1cccc(Nc2cc3c(cn2)CN(Cc2cccnc2)CCN3)c1 | n
N#Cc1cccc(CN2CCC(c3nc4ccc(F)cc4c(=O)[nH]3)CC2)c1 | n
CCOC(=O)N1CCc2c(sc3c2c(=O)n(Cc2ccccc2)c(=O)n3CC(=O)Nc2ccc(F)cc2)C1 | n
CN(C)S(=O)(=O)c1ccc2c(c1)N(CC(=O)N1CCC(C(N)=O)CC1)CCS2 | n
COc1ccc(CNc2oc(COc3cccc(C)c3)nc2C#N)cc1 | n
SMILES | Pf Dd2 growth
O=C1N(C2CCNCC2)C(c2ccccc2)C12CCCC2 (configuration not stated) | 5µM
COc1ccc(CCNc2ncnc3c2CN(C2CCCNCC2)C(=O)CN3C)cc1 (configuration not stated) | n
Nc1ncccc1CN1CC[C@@H]2OCC(=O)N(c3ccccc3)[C@H]2CC1 | n
Cc1ccccc1CN1CCC(CNc2ncnc3onc(-c4ccc(F)cc4)c23)CC1 | 3.98µM
Cc1ccc(-n2c(C3CCN(C(=O)c4ccc5ccccc5n4)CC3)n[nH]c2=O)cc1 | n
CCCc1noc(-c2ccn3c(CNC(=O)c4ccc(C)cc4C)nnc3c2)n1 | n
O=C1NC2(CCN(Cc3ccc(OC(F)(F)F)cc3)CC2)COc2ccccc21 | 2.2µM
CCc1ccc(-c2cn3c(n2)sc2cc(C(=O)NC4CCCCCC4)ccc23)cc1 | n
CCc1ccc(C(=O)N2CCC(Oc3ncccc3C(=O)N(C)C)C2)cc1 (configuration not stated) | n
COc1ccc(CCNC(=O)c2ccc3c(c2)N(Cc2cccc(Cl)c2)C(=O)CS3)cc1OC | n
CN(CCN1CCCCCC1)C(=O)c1cc(COc2ccccc2)[nH]n1 | 7.94µM
COc1ccc(NC(=O)c2c(NCc3ccc(C)o3)sc3c2CCCCC3)c(OC)c1 | 11.2µM
COCc1cc(C[C@@H]2CC[C@H](O)[C@@H](CN(C(=O)Nc3ccccc3OC)C(=O)Nc3ccccc3OC)O2)no1 | n
CCNC(=O)C1CCN(C(=O)c2ccc3nc(-c4ccccc4)cn3c2)C1 (configuration not stated) | n
COc1ccccc1N1CCN(C(=O)C[C@@H]2CCNC[C@@H]2Cc2cc(COc3ccccc3)on2)CC1 | n
COc1ccc(-c2nc(-c3ccccc3)nc3c2CN(C(=O)Cc2ccccn2)CC3)cc1 | 5.62µM
Cc1cc(C(=O)N2CCC(N3C[C@H](O)C[C@H]3C(=O)NC3CCCCC3)CC2)nn1C | n
Cc1ccc(CN2CCCc3nc(C)nc(-c4ccc(O)cc4)c3C2)cc1 | 2.82µM
COc1ncccc1-c1cc(-c2c(C)noc2C)cc2c1C(=O)N(C)C2=O | n
Cc1ccc(C(=O)N2CCC3(CC2)N=C(c2ccccc2)NO3)cc1 | n
O=C(Nc1ccc(Cl)nc1)c1cnn2ncccc12 | n

Compound activity as filed in PubChem.
